# Assay outcomes (PubChem)
# A selection: hits, their analogues and other compounds. The true share with any hit is near 28%.
# CYP2C19 inhib: blocks human cytochrome P450 2C19; inhibition, % at 5 µM; CYP2C19 Supersomes, luciferin-H EGE luminescence, 30 min; 21% of 96,000 active; P33261; AID 778;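 active = CYP2C19 inhibition above a set limit at 5 µM in the primary screen, cut at about 50% in these data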;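 note: plate controls were negative control wells for no effect and 2.5 mM tranylcypromine positive control for full effect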
# CYP2C19 act: cytochrome P450 2C19 (human) activation; P33261; recombinant CYP2C19, luciferin-H EGE luminescence; hits give high values; 0 = fully inhibited enzyme, 1 = untreated enzyme; activation factor at 5 µM; 96,000 tested, under 10 active; AID 1025;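 active = activation factor of at least 2 at 5 µM in the primary screen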;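 note: 0 = wells with 2.5 mM tranylcypromine and 1 = vehicle-only wells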
# CYP2C9 act: CYP2C9 (human) activation. 1.4% of 96,000 active. activation factor at 5 µM. recombinant CYP2C9, luciferin-H conversion, luminescence; hits give high values; factor 1 = untreated enzyme, 0 = blocked. AID 1024;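 active = activation factor of 2 or more for CYP2C9 at a 5 µM dose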;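 note: 0 = sulfaphenazole-blocked wells and 1 = vehicle-only wells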
# CYP2C9 inhib: human CYP2C9 inhibition; CYP2C9 Supersomes, luciferin-H conversion, luminescence; inhibition, % at 5 µM; 20% of 96,000 active; AID 777;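 active = blocking of liver enzyme CYP2C9 beyond about 50% at 5 µM, limit read from the data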
# D1 mod: D1 dopamine receptor (human) allosteric modulation; P21728; HEK293 D1, CRE-luciferase, dopamine EC30 potentiation; actives deviate in either direction; B-score at 10 µM; 5.9% of 58,000 active; AID 641;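 active = luminescence count or its row- and column-corrected plate score outside the 99.7% band of the plate's sample wells, on either side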
# Target sequence (P21728 whole entry, looked up): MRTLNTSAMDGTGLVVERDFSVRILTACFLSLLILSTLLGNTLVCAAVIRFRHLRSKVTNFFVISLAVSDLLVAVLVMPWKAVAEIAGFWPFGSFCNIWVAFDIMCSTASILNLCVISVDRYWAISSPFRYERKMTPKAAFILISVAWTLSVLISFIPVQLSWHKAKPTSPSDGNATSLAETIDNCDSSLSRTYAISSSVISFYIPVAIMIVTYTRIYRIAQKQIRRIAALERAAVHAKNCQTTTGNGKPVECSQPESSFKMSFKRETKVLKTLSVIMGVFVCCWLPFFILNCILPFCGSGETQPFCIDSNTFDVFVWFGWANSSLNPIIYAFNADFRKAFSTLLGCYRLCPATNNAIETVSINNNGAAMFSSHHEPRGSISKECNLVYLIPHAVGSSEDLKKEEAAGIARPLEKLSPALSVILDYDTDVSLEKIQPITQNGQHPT
# DAT uptake mod: modulates human dopamine transporter uptake under cocaine; B-score at 10 µM; LLC-PK1 hDAT cells, [14C]-dopamine uptake with cocaine IC80; actives deviate in either direction; Q01959; 1.3% of 110,000 active; AID 449768;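 active = Z score or B-score, a plate-position-corrected score, falls beyond the plate's 99.7% confidence bounds, in either direction; inactive = both scores lie inside the 99.7% bounds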;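 note: scored against the spread of the other compound wells on the same plate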
# Active calls of the source: *; / = no result given.
SMILES,CYP2C19 inhib,CYP2C19 act,CYP2C9 act,CYP2C9 inhib,D1 mod,DAT uptake mod
NS(=O)(=O)c1ccc(NC(=O)C2CCCN(S(=O)(=O)c3ccc(F)cc3)C2)cc1 (configuration not stated),8,0.9,0.8,16,/,-0.42
Cc1ccc(S(=O)(=O)N2CCCC2C(=O)OCc2ccco2)cc1 (configuration not stated),24,0.8,1.2,-17,-1.5,-0.53
CCCn1nnnc1SCC(=O)N(C(C)C)C(C)C,72*,0.3,1,-1,/,0.88
O=C(CSc1c2c(nc3cc(Cl)ccc13)CCCC2)NCc1ccco1,98*,0,0.1,88*,/,0.077
Cc1cc(N2CCCC2)nc(SCC(=O)c2ccccc2)n1,/,/,/,/,/,-0.93
O=C(NCCC(c1ccccc1)c1ccccc1)c1ccc(Br)o1,67*,0.3,0.3,74*,/,-0.13
CC1CCN(C(=O)CCCOc2ccc(Cl)cc2)CC1,/,/,/,/,/,0.098
Cc1ccc(F)c(NC=C2C(=O)OC(C)(C)OC2=O)c1,9,0.9,1.1,-8,1.2,-0.23
O=C1c2ccccc2C(Nc2ccc(S(=O)(=O)N3CCCCCC3)cc2)N1c1ccccn1 (configuration not stated),-16,1.2,1,-5,/,-2
CN(C)C(=O)N1CCC(C(=O)NCC2CCCO2)CC1 (configuration not stated),-9,1.1,1.1,-6,-1,/
CC1(C)O[C@H]2OC([C@H](O)CON3C(=O)c4ccccc4C3=O)[C@H](O)[C@H]2O1 (some centres not stated),/,/,/,/,/,0.028
CCCc1nnc(NC(=O)CCC(=O)O)s1,-8,1.1,1.1,-9,/,-0.13
Clc1ccccc1OCc1nc(-c2ccc(Br)o2)no1,94*,0.1,0.4,58*,/,0.61
COC(=O)c1ccccc1NC(=O)CSc1nnc(Cc2ccc(Cl)cc2)o1,91*,0.1,0.2,82*,2,0.022
O=C(CC12CC3CC(CC(C3)C1)C2)NCC(=O)N1CCc2ccccc2C1,12,0.9,1,0,/,-1.9
O=C(Nc1ccc2c(c1)OCCO2)C1CCCN1S(=O)(=O)c1cccc2cccnc12 (configuration not stated),15,0.8,0,97*,0.83,-0.0095
COc1ccc(-c2cn3cc(C)ccc3n2)cc1OC,7,0.9,1.3,-25,-6.5*,1.1
CCOc1ccc(C2CC(c3ccc(F)cc3)n3ncnc3N2)cc1 (configuration not stated),/,/,/,/,0.47,/
Cc1ccc(-n2ncc(C(=O)N3CCc4ccccc4C3)c2NC(=O)c2ccco2)cc1C,/,/,/,/,0.46,-0.79
O=C(O)c1ccc(CSCc2c(F)cccc2Cl)o1,-10,1.1,1.1,-11,0.32,-2
Cc1cccc(-n2c(SCCC(=O)O)nnc2-c2cccs2)c1C,6,0.9,1.2,-19,-0.16,0.74
Cc1sc2ncnc(Nc3ccccc3)c2c1C,50*,0.5,1,-1,/,-1.5
CN1C(=O)C(O)(CC(=O)c2ccc(F)cc2)c2cc(Br)ccc21 (configuration not stated),79*,0.2,0.7,33,-1.9,0.034
O=C(C1CCCN(c2nnc(-n3cccc3)s2)C1)N1CCN(c2ccccc2)CC1 (configuration not stated),68*,0.3,0.5,49,-0.37,0.15
O=C(c1cc(-c2cccnc2)nc2ccc(Br)cc12)N1CCN(c2ncccn2)CC1,34,0.7,0.4,58*,-3,0.15
SMILES,CYP2C19 inhib,CYP2C19 act,CYP2C9 act,CYP2C9 inhib,D1 mod,DAT uptake mod
c1ccc(Cn2nnnc2CN2CCN(Cc3ccc4c(c3)OCO4)CC2)cc1,18,0.8,1,4,-0.015,0.35
CCOC(=O)COc1ccc(S(=O)(=O)NCc2ccncc2)cc1,98*,0,0.3,67*,0.13,0.3
CC(O)CNc1nc2c(c(=O)n(C)c(=O)n2C)n1Cc1cccc(C(F)(F)F)c1 (configuration not stated),32,0.7,0.7,29,/,1.8*
COC(=O)c1ccccc1NC(=O)c1cc(-c2cccc(OC)c2)on1,/,/,/,/,-0.2,/
COc1ccc(OC)c(C2SCCN2S(=O)(=O)c2cccc(C(F)(F)F)c2)c1 (configuration not stated),91*,0.1,0.5,53*,-0.32,-1.5
Fc1cccc(NC(=S)Nc2ccc(Br)cc2)c1,82*,0.2,0.4,58*,/,-1.3
COc1cccc(-c2nc(CSCC(=O)NCC3CCCO3)c(C)o2)c1 (configuration not stated),12,0.9,0.8,16,0.023,1.9
CC1(C)Cc2nc3sc4c(SCC(=O)NCc5ccco5)ncnc4c3cc2CO1,46,0.5,0.4,64*,1,0.46
O=C(NCc1ccc2c(c1)OCO2)c1nnc(Cc2ccc(F)cc2)o1,/,/,/,/,0.16,/
O=c1cc(-c2ccccc2)[nH]n1-c1ccc([N+](=O)[O-])cc1,17,0.8,0.9,6,/,-2.5*
CCCCCCN(C(=O)CCCCCN1C(=O)NC(c2ccc(-c3ccccc3)cc2)C(C(=O)OCc2ccccc2)=C1C)C(C(=O)NCCCC)c1ccc(O)cc1 (configuration not stated),/,/,/,/,/,0.24
O=c1oc2c(CN3CCOCC3)c(O)ccc2c2c1CCCC2,4,1,2*,-104,1,0.03
C=CCn1c(Cc2csc(N)n2)nnc1SCC(=O)Nc1ccccc1C(F)(F)F,53*,0.5,0.5,46,/,0.047
O=C(c1ccc2c(c1)OCO2)N1CCN(c2ccccc2F)CC1,83*,0.2,0.5,53*,-0.55,1.5
COc1ccc(C(=O)Nc2cc(C(F)(F)F)ccc2Cl)cc1OC,3,1,2.5*,-147,/,0.071
Cc1ccccc1C(=O)NC(=S)Nc1sc2c(c1C#N)CCC(C)C2 (configuration not stated),34,0.7,0.4,63*,/,0.029
COc1ccc(C2(C)NC(=O)N(CC(=O)NCCC3=CCCCC3)C2=O)cc1OC (configuration not stated),1,1,1,2,/,0.38
CCn1c(NC2CCCCC2)nc2ccccc21,13,0.9,0.9,10,-3.4*,0.41
OCC1(C2=NOC(O)(C(F)(F)F)C2)CCCCC1 (configuration not stated),12,0.9,0.6,37,-0.78,-1.9
COc1ccccc1CNC(=O)Cn1cnc2ccccc2c1=O,41,0.6,0.7,27,/,-0.79
